Structures are written as SMILES. Results filed as inconclusive are left out. Calls of active or inactive are those of the source. Calls come from the whole dose curve; as a rule, active = well fitted inhibition curve with a large enough effect; inconclusive = small, poorly fitted or top-dose-only effect; inactive = flat fitted curve, though single readings scatter.

A short description of the experiment: Confirmatory Assay for General miRNAs Modulators and/or Inhibitors/Activators of miR-21: second round cherrypicks. To be noted: HeLa miR-21 FLuc reporter, luciferase luminescence, 48 h; series mostly up to 38.3 µM. From the text: MLPCN Grant: 1 R21 NS059478-01 Assay Provider: Qihong Huang, The Wistar Institute NCGC Assay Overview: MicroRNAs (miRNAs) are endogenously encoded small (~20-25 nucleotides), nonprotein-coding RNAs that are involved in post-transcriptional repression of target messenger RNAs (mRNAs) (Le and Hannon, 2004). Estimated to be involved in the regulation of 30% of all protein-coding mRNAs (Filipowicz et al., 2008), miRNAs play a significant role in many biological processes including cellular differentiation and tissue development (Ghildiyal and Zamore, 2009).
NCGC Assay Protocol Summary: Reagents: HeLa cells stably expressing firefly luciferase (FLuc) under the control of a CMV promoter (upstream) and a miR-21 binding sequence directly downstream of the gene. These cells endogenously express miR-21. Control compounds used were compound C3 (provided by collaborator), N6-phenyladenosine (MP Biomedicals, 0215379625), and DMSO. Assay Summary: 6uL of HeLa miR-21-FLuc cells in assay buffer (DMEM, Invitrogen #21063-029; 10% FBS, HyClone #SH30071.03) were dispensed at 2000cells/well (3.3 x 10^5 cells/mL) into Greiner solid-white TC-treated 1536-well plates using a Multidrop Combi (Thermo Fisher Scientific). Plates were incubated for one hour at 37 degree Celsius, 95% humidity, 5% CO2. These assay plates were then treated with 23nL of compound or DMSO using a Kalypsys pin tool, which allows for delivery of a 24-point titration of each compound to the assay plate, with a final compound concentration ranging from approximately 40uM to 5pM. Assay plates were then incubated for 48 hours. After incubation, plates were allowed to come to RT for one hour prior to delivery of 3uL of 3X luciferase detection reagent. After a 15 minute incubation to allow for cell lysis, luciferase activity was measured using a ViewLux CCD imager (PerkinElmer), with an average exposure time of 2-12 seconds. Keywords: NIH Roadmap, MLPCN, MLSMR, qHTS, miR-21, microRNA, firefly luciferase, FLuc.
Consider `COC(=O)c1ccccc1NC(=O)Nc1cc(C(C)(C)C)on1`, for which the Potency was 5.65 µM (active).

Regarding `COc1ccc(Nc2nc(C)c3ccccc3n2)cc1`, the Potency is 6.34 µM (active).

As to `CCC(C)C(=O)N1CCCC(c2nc(-c3cccs3)no2)C1` (stereo not drawn), the Potency was 12.6 µM (active).

`CCOC(=O)C1CCN(C(=O)c2ccc(-n3ccc4ccccc43)s2)CC1`: the Potency is 11.3 µM (active).

Regarding `Cc1cc(C)c2c(N)c(C(=O)Nc3ccccc3C(F)(F)F)sc2n1`, the Potency is 20 µM (active).

Take `CCCCN1CCc2c([nH]c3ccccc23)C1=O`: the Potency was 12.6 µM (active).

Take `CCC(=O)Nc1sc(C(=O)Nc2ccccc2)c(C)c1C(=O)OC`: the Potency is 2.25 µM (active).

Take `O=C(Nc1sc2c(c1C(=O)NCc1ccco1)CCCC2)c1cc(=O)c2ccccc2o1`: the Potency was 5.65 µM (active).

As for `Cc1ccc(C(=O)Nc2ccc3c(c2)ncn3C)cc1`, the Potency is 7.11 µM (active).

Take `CCC(C)NC(=O)CCCn1c(=O)c2cccn2c2ccccc21` (stereo not drawn): the Potency entry is “inactive”.

Regarding `COc1ccc(N2C(=O)c3ccccc3NC2c2ccc(OC)c(Cn3nnc4ccccc43)c2)cc1` (stereo not drawn), the Potency is 12.6 µM (active).

Regarding `CC(=O)N1CCc2cc(CNC(=O)Cc3ccc(F)cc3)ccc21`, the Potency is 11.3 µM (active).

For the molecule `CCOC(=O)c1cccc(NC(=O)c2cc(CN3CCCC3)on2)c1`, the Potency was 1 µM (active).

Take `CC(=O)O[C@H]1C[C@@]2(C)[C@@H](C[C@@H](O)[C@H]3[C@@]4(C)CC[C@@H](O)[C@@H](C)C4CC[C@@]32C)/C1=C(\CCC=C(C)C)C(=O)O` (stereo partly drawn): the Potency entry is “inactive”.

In the case of `CCc1cc(C(=O)Nc2ccccc2)cs1`, the Potency was 3.18 µM (active).

`O=C(NC1CCCCCC1)C1CCN(C(=O)N2CCOc3ccc(Cl)cc32)CC1`: the Potency result is “inactive”.

Take `COCCNC(=O)c1ccc2c(c1)ncn2-c1ccc(F)c(F)c1`: the Potency was 22.5 µM (active).

Consider `CN(c1ccccc1)S(=O)(=O)c1nnc(NC(=O)c2ccco2)s1`, for which the Potency entry was “inactive”.

With `CCC(CC)C(=O)Nc1nnc(S(=O)(=O)N2CCCCCC2)s1`, the Potency entry is “inactive”.

`Cc1cccc(NC(=O)Nc2ccc(Br)cc2)n1`: the Potency was 2.52 µM (active).

Take `CC(=O)c1ccc(Oc2ncnc3c2oc2ccccc23)cc1`: the Potency was 4 µM (active).

As for `CC(C)c1cc(C(=O)Nc2cccnc2)no1`, the Potency is 3.18 µM (active).

In the case of `CCCOc1ccc(OC(=O)c2ccc(-c3ccc(CCC)cn3)cc2)cc1`, the Potency is 1.26 µM (active).

`Cc1ccccc1NC(=O)c1cc2c([nH]c1=O)CC(C)(C)CC2=O`: the Potency is 0.711 µM (active).

For `Cc1ccc(-c2cc(C(=O)NCC3CCCO3)no2)cc1` (stereo not drawn), the Potency was 4.49 µM (active).

Regarding `Cc1ccc(NC(=O)c2ccc(-c3ccccc3)s2)cc1`, the Potency is 5.65 µM (active).

`COc1ccccc1N1CCN(C(=O)c2nc(-c3ccc(C)cc3)n3c2CCCCC3)CC1`: the Potency result was “inactive”.

As to `C/C(=N/NC(=O)c1ccccc1)c1ccc(NC(=O)C(F)(F)F)cc1`, the Potency entry is “inactive”.
